Laboratory results as given in PubChem BioAssay (NCATS).
Inconclusive results are not listed. The source made the active and inactive calls. Unless noted, the call rests on the fitted dose curve; in most records, active means well fitted curve in the direction sought with a large enough effect; inconclusive means small, poorly fitted or top-dose-only effect, or another doubt; inactive means no such curve, though single readings can be large; an effect the other way counts as inactive or inconclusive.

Tested on: not listed separately
Test: Primary qHTS for inhibitors of nuclear receptor binding SET domain protein 2 (NSD2) in an RCH-ACV wild type WT cells (2C) (AID 1645877); further: nearly all actives have a fitted effect of over 70% in size; further: potency means the concentration at half of the fitted maximal effect; on activity change, negative = cell killing: on the % scale 0 is the no-effect control and ±100 the full control effect
Details: RCH-ACV (leukaemia line) NSD2 WT (2C) viability, CellTiter-Glo, 72 h; series mostly up to 44.9 µM; activity change, negative = cell killing: at the top concentration
In the case of `C[C@@H]1O[C@@H](O[C@H]2[C@H](O)[C@@H](C(=O)O)O[C@@H](O[C@H]3CC[C@@]4(C)C(CC[C@]5(C)C4CC=C4C6CC(C)(C)CC[C@]6(C(=O)O)CC[C@]45C)C3(C)C)[C@@H]2O[C@@H]2O[C@H](CO)[C@@H](O)[C@H](O)[C@H]2O)[C@H](O)[C@H](O)[C@H]1O` (stereo partly drawn), the activity change, negative = cell killing was -4.73% [at 9.23 µM] (inactive). With `C[C@]12C=CC(=O)C=C1CC[C@@H]1[C@@H]2[C@@H](O)C[C@@]2(C)[C@H]1CC[C@]2(O)C(=O)COC(=O)CCC(=O)O` the Potency was 0.258 µM (active). For `CC(C)(O)c1ccc2c(c1)C(=O)CC1[C@](C)(CO)CCC[C@]21C` (stereo partly drawn), the “activity change, negative = cell killing” value was -11% (inactive).

Molecular target: Catechol O-methyltransferase (Homo sapiens) (UniProt P21964)
Sequence (P21964 whole entry, looked up): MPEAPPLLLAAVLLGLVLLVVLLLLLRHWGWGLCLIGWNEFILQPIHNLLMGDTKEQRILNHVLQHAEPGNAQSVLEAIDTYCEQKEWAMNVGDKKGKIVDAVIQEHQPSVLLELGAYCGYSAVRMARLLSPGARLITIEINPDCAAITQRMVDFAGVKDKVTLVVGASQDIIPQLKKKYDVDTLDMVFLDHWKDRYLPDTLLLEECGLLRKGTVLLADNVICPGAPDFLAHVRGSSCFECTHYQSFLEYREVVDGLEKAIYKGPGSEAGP
Test: Confirmatory Screen for Target Class Profiling of Small Molecule Inhibitors of Methyltransferases (AID 1745852; calls by dose curve; further: potency means the concentration at half of the fitted maximal effect)
Details: MTase-Glo luminescence, SAH detection, recombinant enzyme; measured here: COMT max response; stronger effect = lower value
Molecule `COc1cc2c(Nc3ccc(Cl)c(Cl)c3F)ncnc2cc1OCC1C[C@@H]2CN(C)C[C@@H]2C1` (stereo partly drawn) has an activity of -81.3%. Molecule `C=Cc1cc(O)cc2nc(-c3ccc(O)c(F)c3)oc12` has an activity of -54.6%. In the case of `CNC1CCN(C(Cc2cccc(-c3ccncc3)c2)C(=O)c2sc3c(F)ccc(F)c3c2Cl)CC1` (stereo not drawn), the activity was -12.3%.

Molecular target: Guanidinoacetate N-methyltransferase (Homo sapiens) (UniProt Q14353)
Test: as above
Details: MTase-Glo luminescence, SAH detection, recombinant enzyme; activity change, negative = inhibition: at 57.3 µM (top of the series) unless noted; series mostly up to 57.3 µM
In the case of `COc1cc2c(Nc3ccc(Cl)c(Cl)c3F)ncnc2cc1OCC1C[C@@H]2CN(C)C[C@@H]2C1` (stereo partly drawn), the Potency was 24.1 µM (active). For `C=Cc1cc(O)cc2nc(-c3ccc(O)c(F)c3)oc12`, the Potency was 30.4 µM (active). For `CNC1CCN(C(Cc2cccc(-c3ccncc3)c2)C(=O)c2sc3c(F)ccc(F)c3c2Cl)CC1` (stereo not drawn), the Potency was 48.2 µM (active).

Molecular target: Nicotinamide N-methyltransferase (Homo sapiens) (UniProt P40261)
Sequence (P40261 whole entry, looked up): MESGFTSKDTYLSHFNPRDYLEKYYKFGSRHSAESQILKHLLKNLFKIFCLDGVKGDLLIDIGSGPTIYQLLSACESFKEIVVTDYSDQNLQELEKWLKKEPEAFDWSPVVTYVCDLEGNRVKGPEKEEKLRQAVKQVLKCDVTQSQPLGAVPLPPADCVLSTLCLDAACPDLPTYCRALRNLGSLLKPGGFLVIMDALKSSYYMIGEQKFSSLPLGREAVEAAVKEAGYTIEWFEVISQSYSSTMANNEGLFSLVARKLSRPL
Test: as above
Details: MTase-Glo luminescence, SAH detection, recombinant enzyme; measured here: NNMT max response; stronger effect = lower value
With `COc1cc2c(Nc3ccc(Cl)c(Cl)c3F)ncnc2cc1OCC1C[C@@H]2CN(C)C[C@@H]2C1` (stereo partly drawn) the activity was -73.4%. With `C=Cc1cc(O)cc2nc(-c3ccc(O)c(F)c3)oc12` the activity was -36%. For `CNC1CCN(C(Cc2cccc(-c3ccncc3)c2)C(=O)c2sc3c(F)ccc(F)c3c2Cl)CC1` (stereo not drawn), the activity was -78%.

Molecular target: Phenylethanolamine N-methyltransferase (Homo sapiens) (UniProt P11086)
Sequence (P11086 whole entry, looked up): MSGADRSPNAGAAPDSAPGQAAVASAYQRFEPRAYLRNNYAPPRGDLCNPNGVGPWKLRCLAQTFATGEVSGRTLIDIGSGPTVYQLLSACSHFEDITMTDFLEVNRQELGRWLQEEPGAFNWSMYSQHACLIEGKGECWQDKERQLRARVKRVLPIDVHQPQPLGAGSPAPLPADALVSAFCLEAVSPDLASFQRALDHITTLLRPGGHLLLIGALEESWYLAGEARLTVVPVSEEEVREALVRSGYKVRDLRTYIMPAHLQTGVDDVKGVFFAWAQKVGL
Test: as above
Details: MTase-Glo luminescence, SAH detection, recombinant enzyme; measured here: PNMT max response; stronger effect = lower value
For `COc1cc2c(Nc3ccc(Cl)c(Cl)c3F)ncnc2cc1OCC1C[C@@H]2CN(C)C[C@@H]2C1` (stereo partly drawn), the activity was -80.2%. `C=Cc1cc(O)cc2nc(-c3ccc(O)c(F)c3)oc12` gave an activity of -50.4%. For `CNC1CCN(C(Cc2cccc(-c3ccncc3)c2)C(=O)c2sc3c(F)ccc(F)c3c2Cl)CC1` (stereo not drawn), the activity was -11.9%.

Tested on: not listed separately
Test: NCATS anti-infectives library activity on HEK293 viability as a counter-qHTS vs the C. elegans viability qHTS (AID 1745854); further: on the % scale 0 is the no-effect control and ±100 the full control effect
Details: HEK293 viability counter-screen; series mostly up to 41.8 µM; activity change, negative = cytotoxicity: at the top concentration
How it was run: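 HEK293 cells, 1500 per well, exposed 24 hr at 37C in 5% CO2 to compounds in a 1:5 titration, up to 41.7 uM final. Viability read as CellTiter-Glo luminescence after 10 min at room temperature.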
For `Cc1nnc(C(C)C)n1C1CC2CCC(C1)N2CC[C@H](NC(=O)C1CCC(F)(F)CC1)c1ccccc1` (stereo partly drawn), the “activity change, negative = cytotoxicity” value was 15.1% (inactive). With `CCN(CC)Cc1cc(Nc2ccnc3cc(Cl)ccc23)ccc1O` the “activity change, negative = cytotoxicity” value was -29.6% (inactive). With `CCCCC(CC)COC(=O)CC(C(=O)OCC(CC)CCCC)S(=O)(=O)O` (stereo not drawn) the “activity change, negative = cytotoxicity” value was -6.99% (inactive).
